These results are taken from PubChem BioAssay (NCI).

Common to all, as to assay: NCI-60 one-dose screen, 48 h (100 = growth as untreated, 0 = no growth, -100 = all killed)
In one test the test system is NCI-H23 lung. To be noted: 10 µM unless noted.
The test system of a further test is NCI-H226 lung. The conditions noted are these: 10 µM unless noted.
A further test has as its system NCI-H322M lung. To be noted: 10 µM unless noted.
For the next test, the system named is NCI-H460 lung. The conditions noted are these: 10 µM unless noted.
In a further test the test system is HOP-92 NSCLC. To be noted: 10 µM.
Another test concerns NCI-H522 lung. To be noted: 10 µM.
The test system of another test is A549/ATCC NSCLC. The conditions noted are these: 10 µM unless noted.
A further test concerns 786-0 renal. The conditions noted are these: 10 µM unless noted.
The test system of another test is COLO 205 colon. To be noted: 10 µM unless noted.
In another test the test system is DU-145 prostate. To be noted: 10 µM unless noted.
A further test relates to K-562 leukemia. To be noted: 10 µM unless noted.
In the next test the test system is MALME-3M melanoma. To be noted: 10 µM unless noted.
The test system of the next test is MDA-MB-231 breast. The conditions noted are these: 10 µM unless noted.
A further test relates to RXF 393 renal. The conditions noted are these: 10 µM unless noted.
Another test has as its system SF-268 CNS. The conditions noted are these: 10 µM unless noted.
For another test, the system named is SF-295 CNS. To be noted: 10 µM unless noted.
For the next test, the system named is SF-539 CNS. To be noted: 10 µM unless noted.
A further test relates to UACC-257 melanoma. To be noted: 10 µM unless noted.
In a further test the test system is M14 melanoma. The conditions noted are these: 10 µM unless noted.

This is part of a sample that, as a whole, favours compounds with a hit. Of some 83,000 tested, about 20% had one in any assay.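 Negative percent growth values reflect cell death: -40 means 40% of the cells present at the start died, and -100 means all died.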 A number with no mark means an inactive call. Calls of active or inactive are those of the source. The calls were made as follows: active = growth percent below 10; inactive = the rest.

Turning to `CCCC(C)c1cc(Cc2cc(Cl)cc(Cl)c2O)c(O)c(Cc2cc(Cl)cc(Cl)c2O)c1` (stereo unspecified), the growth is -6.96% (active) in the test on NCI-H23 lung; -4.21% (active) in the test with NCI-H226 lung; 9.16% (active) with NCI-H322M lung; 3.71% (active) in the test with NCI-H460 lung; -19.2% (active) in the test on HOP-92 NSCLC; 4.06% (active) in the test with NCI-H522 lung. Besides, the growth in the test with A549/ATCC NSCLC is 15%; in the test on 786-0 renal it was 6.89% (active); with COLO 205 colon it was 23.9%; in the test on DU-145 prostate it was 26.8%; with K-562 leukemia, 7.77% (active); in the test with MALME-3M melanoma, -22.2% (active). In addition, the growth in the test with MDA-MB-231 breast is -13.4% (active); in the test on RXF 393 renal, -10% (active); in the test on SF-268 CNS, 16.3%; in the test with SF-295 CNS, -38.6% (active); with SF-539 CNS, -3.24% (active); with UACC-257 melanoma, -3.64% (active). In the test with M14 melanoma, the growth was 7.97% (active).
As for `O=C(Cc1ccccc1[N+](=O)[O-])c1ccc2c(c1)OCO2`, the growth was 99.3% in the test on NCI-H23 lung; 97.1% in the test with NCI-H226 lung; 103% in the test with NCI-H322M lung; 101% in the test with NCI-H460 lung; 82% in the test on HOP-92 NSCLC; 91.7% in the test with NCI-H522 lung. In addition, the growth in the test with A549/ATCC NSCLC is 98.1%; in the test on 786-0 renal it was 94.3%; in the test on COLO 205 colon it was 116%; in the test with DU-145 prostate it was 106%; in the test with K-562 leukemia, 94.1%; with MALME-3M melanoma it was 96.1%. In addition, the growth was 109% in the test with MDA-MB-231 breast; 104% with RXF 393 renal; 94.1% in the test with SF-268 CNS; 96.1% with SF-295 CNS; 101% in the test on SF-539 CNS; 98.7% in the test with UACC-257 melanoma. For the same compound, the growth in the test with M14 melanoma is 103%.
`COC(=O)c1ccc2[nH]c(O)c(C(=Nc3ccc(N(C)C(=O)CN4CCN(C)CC4)cc3)c3ccc(CCO)cc3)c2c1`: the growth with NCI-H23 lung was 57.1%; in the test on NCI-H226 lung, 57%; with NCI-H322M lung it was 66.5%; with NCI-H460 lung, 74.6%; in the test with HOP-92 NSCLC it was 66.6%; with NCI-H522 lung it was 33.3%. For the same compound, the growth in the test on A549/ATCC NSCLC was 95.4%; in the test with 786-0 renal, 44.2%; with COLO 205 colon it was 18.1%; with DU-145 prostate, 80.4%; in the test with K-562 leukemia, 8.34% (active); in the test with MALME-3M melanoma it was 19%. Further, the growth was 31.2% with MDA-MB-231 breast; 30% in the test on RXF 393 renal; 29.6% in the test with SF-268 CNS; 93.2% with SF-295 CNS; 28% in the test on SF-539 CNS; 77.6% with UACC-257 melanoma. In the test with M14 melanoma, the growth is 57.3%.
On to `O=C(O)/C(Br)=C/c1c[nH]c2ccc(Br)cc12`, for which the growth in the test on NCI-H23 lung is 99.6%; in the test on NCI-H226 lung, 108%; in the test on NCI-H322M lung, 116%; in the test on NCI-H460 lung, 122%; with HOP-92 NSCLC, 174%; in the test with NCI-H522 lung, 110%. Further, the growth in the test on A549/ATCC NSCLC was 117%; with 786-0 renal, 101%; in the test on COLO 205 colon it was 156%; with DU-145 prostate, 115%; in the test with K-562 leukemia, 68%; in the test with MALME-3M melanoma, 106%. Moreover, the growth in the test on MDA-MB-231 breast is 102%; with RXF 393 renal, 109%; in the test with SF-268 CNS, 124%; in the test on SF-295 CNS it was 102%; with SF-539 CNS it was 112%; with UACC-257 melanoma, 117%.
With `c1ccc(Nc2ncc3c(n2)-c2cccn2CC3)cc1`, the growth was 98.7% with NCI-H23 lung; 59.2% in the test on NCI-H226 lung; 86.9% with NCI-H322M lung; 95.9% with NCI-H460 lung; 77.4% in the test on HOP-92 NSCLC; 85.8% in the test on NCI-H522 lung. Further, the growth in the test with A549/ATCC NSCLC is 113%; in the test with 786-0 renal, 98.7%; in the test on COLO 205 colon, 112%; in the test on DU-145 prostate it was 99.4%; with K-562 leukemia it was 96.6%; in the test on MALME-3M melanoma it was 95.1%. Moreover, the growth in the test with MDA-MB-231 breast was 80.8%; in the test with RXF 393 renal, 97.8%; with SF-268 CNS, 85.8%; with SF-295 CNS, 99.2%; with SF-539 CNS, 87.1%; in the test on UACC-257 melanoma, 124%. In addition, in the test on M14 melanoma, the growth was 91.7%.
As to `Cc1ccnc2c(NC(C)CCCN)cc(O)c(O)c12` (stereo unspecified), the growth in the test with NCI-H23 lung is 40.4%; with NCI-H226 lung it was 111%; in the test with NCI-H322M lung it was 75.3%; with NCI-H460 lung, 115%; in the test with HOP-92 NSCLC, 47.6%; in the test with NCI-H522 lung, 12.6%. Further, the growth is 94.7% with A549/ATCC NSCLC; 95.1% in the test on 786-0 renal; 77.8% with COLO 205 colon; 80.3% in the test on DU-145 prostate; 80.3% with K-562 leukemia; 123% in the test on MALME-3M melanoma. The growth in the test on MDA-MB-231 breast is 75.2%; in the test with RXF 393 renal, 96.2%; in the test on SF-268 CNS it was 108%; with SF-295 CNS, 104%; with SF-539 CNS it was 79.8%; in the test with UACC-257 melanoma, 97.2%.
Turning to `CCOc1ccc2nc3ccc(Cl)cc3nc2c1`, the growth was 65.4% in the test with NCI-H23 lung; 81.3% in the test on NCI-H226 lung; 96.6% in the test with NCI-H322M lung; 95.9% in the test with NCI-H460 lung; 73.9% with HOP-92 NSCLC; 76.9% in the test with NCI-H522 lung. Further, the growth in the test with A549/ATCC NSCLC is 94.9%; in the test with 786-0 renal it was 81.1%; in the test on COLO 205 colon, 114%; with DU-145 prostate, 92.2%; with K-562 leukemia, 52.8%; in the test on MALME-3M melanoma, 127%. Also, the growth in the test with MDA-MB-231 breast is 106%; with RXF 393 renal, -13% (active); in the test on SF-268 CNS it was 107%; in the test with SF-295 CNS it was 110%; with SF-539 CNS, 92.7%; in the test with UACC-257 melanoma, 101%. Further, the growth in the test on M14 melanoma is -100% (active).
